This is an account of results in PubChem BioAssay AID488969 (Vanderbilt High Throughput Screening Facility, 2010).

Whole data set: some 110,000 compounds, median “z-score” near -0.1, cut for the highest 2% near 2. This is one part of a sample in which the highest values are shown more often than they occur. Active and inactive are the calls of the source.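 The calls were made as follows: active = z-score in the third read window above 3 or below -3; inactive = the rest.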

Metabotropic glutamate receptor 8 (Rattus norvegicus), sequence (P70579 whole entry, looked up): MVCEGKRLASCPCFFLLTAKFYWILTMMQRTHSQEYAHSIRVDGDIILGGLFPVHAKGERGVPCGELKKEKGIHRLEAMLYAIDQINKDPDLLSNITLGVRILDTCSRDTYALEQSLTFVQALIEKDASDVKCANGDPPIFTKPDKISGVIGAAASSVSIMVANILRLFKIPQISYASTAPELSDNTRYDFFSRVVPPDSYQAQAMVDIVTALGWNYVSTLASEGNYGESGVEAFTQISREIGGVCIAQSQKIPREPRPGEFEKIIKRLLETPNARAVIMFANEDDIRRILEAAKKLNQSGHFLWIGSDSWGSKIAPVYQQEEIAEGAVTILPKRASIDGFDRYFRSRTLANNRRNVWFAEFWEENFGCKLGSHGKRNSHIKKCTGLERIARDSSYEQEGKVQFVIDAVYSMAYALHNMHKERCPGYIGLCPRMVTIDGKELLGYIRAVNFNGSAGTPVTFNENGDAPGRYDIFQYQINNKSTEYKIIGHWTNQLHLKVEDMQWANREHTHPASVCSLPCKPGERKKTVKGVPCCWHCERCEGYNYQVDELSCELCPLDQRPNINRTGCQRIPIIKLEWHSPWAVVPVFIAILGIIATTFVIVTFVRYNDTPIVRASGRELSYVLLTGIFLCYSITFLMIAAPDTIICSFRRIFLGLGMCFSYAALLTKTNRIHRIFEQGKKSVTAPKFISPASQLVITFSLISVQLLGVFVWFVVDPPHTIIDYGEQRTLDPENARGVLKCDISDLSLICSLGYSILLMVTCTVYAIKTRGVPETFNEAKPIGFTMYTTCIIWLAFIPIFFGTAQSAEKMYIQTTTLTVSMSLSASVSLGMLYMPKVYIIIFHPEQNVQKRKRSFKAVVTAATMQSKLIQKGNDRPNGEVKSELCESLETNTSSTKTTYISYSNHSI

The assay addresses Metabotropic glutamate receptor 8 (Rattus norvegicus) (UniProt P70579). Briefly: rat mGluR8 modulators via GIRK flux, primary screen, cell-based, thallium flux, HTS (AID 488969). The note with it: HEK293 rat mGluR8, GIRK (G protein-gated inwardly rectifying potassium channel) thallium flux, FluoZin2; at 10 µM; stronger effect = higher value; submaximal glutamate (EC20) added with thallium.
Compound `S=C(NC12CC3CC(CC(C3)C1)C2)N1CCCC1` registered a z-score of -0.0857.
`Cc1ccc(S(=O)(=O)N(C)Cc2cc3ccccc3[nH]c2=O)cc1`: the z-score was -0.0752.
`COc1ccc(-c2nn(-c3ccccc3)cc2C(=O)O)cc1OC` came in with a z-score of 0.191.
The same measure for `Cc1cc(NC(=O)c2c(F)cccc2Cl)n(-c2nc3ccccc3[nH]2)n1`: 3.06 (active); for `CCN(CC)S(=O)(=O)c1cccc(NC(=O)COc2ccc(C#N)cc2OC)c1`: -0.191; for `Cc1ccccc1OCC(=O)O/N=C(\N)Cc1cccs1`: 3.93 (active).
`Cc1cc(C)nc(N2CCC(C(=O)Nc3ccc(Oc4ccccc4)cc3)CC2)n1` yielded a z-score of -0.163.
The same measure for `CS(=O)(=O)N(CC(=O)NCc1ccncc1)c1ccc(Cl)c(Cl)c1`: -0.214; for `O=C(Nc1ccc(F)cc1F)c1ccco1`: -0.0416; for `Cc1cc(/C=C2/NC(=O)NC2=O)c(C)n1-c1ccccn1`: -0.389.
As for `CCN(CC)CCNC(=O)c1ccc2c(=O)n(C3CCCC3)c(=S)[nH]c2c1`, the z-score turned out to be 0.125.
In turn, `O/N=C/c1cn(-c2ccccc2)nc1-c1ccc2c(c1)OCCO2` gave a z-score of -0.458.
Regarding `COc1cc(/C=N/OCC(=O)NC2CCCCC2)ccc1OCc1ccccc1`, the z-score is -0.752.
`CC1(C)Cc2nc(NCCN3CCOCC3)c(C#N)cc2CO1`: the z-score was 7.19 (active).
`CCOC(=O)c1ccccc1NC(=O)COC`: the z-score is -0.129.
In turn, `N#CCCN1CCN(S(=O)(=O)c2ccc3c(c2)OCCCO3)CC1` yielded a z-score of -0.473.
Regarding `CC(C)CC(NC(=O)c1ccc(Cl)cc1)C(=O)O` (configuration not stated), the z-score was -0.0425.
`O=C(CCN1C(=O)C2CC=C(Cl)CC2C1=O)NCc1ccco1` (configuration not stated): the z-score was -0.187.
With `CCc1cc2c(SCC(=O)c3ccccc3)ncnc2s1`, the z-score is 0.275.
As for `Cc1cccc(NC(=S)/N=C(\N)Nc2nc(C)c3ccc(C)cc3n2)c1`, the z-score is -0.215.
Take `O=C(N/N=C1\CCCc2ccccc21)c1ccc([N+](=O)[O-])cc1`: the z-score came out at 1.47.
In turn, `COc1ccc(C(=O)CSc2ccc(-c3ccccc3)nn2)cc1` showed a z-score of -0.139.
For `CC(C)NC(=S)N/N=C/c1cc(Br)ccc1O`, the z-score is 6.43 (active).
`O=C(CSc1nnnn1-c1cccc(F)c1)Nc1nc2ccccc2s1` showed a z-score of -0.0501.
Turning to `CC(=O)c1cccc(NC(=O)Cn2cc3c(n2)CCCC3)c1`, the z-score was -0.279.
The same measure for `CC1CCN(S(=O)(=O)c2ccc3c(c2)oc(=O)n3CC(=O)N2c3ccccc3CC2C)CC1` (configuration not stated): 0.0729; for `CCc1nnc(NS(=O)(=O)c2ccc(NC(=S)NC(=O)c3ccc(Br)cc3)cc2)s1`: -1.21.
As for `CCc1ccc(NCc2cc3c(C)nn(-c4ccccc4)c3[nH]c2=O)cc1`, the z-score is 5.48 (active).
For the compound `O=C(Nc1nnc(C2=COCCO2)o1)c1ccc(Cl)cc1`, the z-score is 0.709.
The same measure for `C/C(N)=C(/C#N)C(=O)CSc1nnnn1-c1ccc(C)cc1`: 0.331; for `CCOc1ccccc1Nc1nc(-c2sc(NC(=O)c3ccc([N+](=O)[O-])cc3)nc2C)cs1`: 0.209; for `COc1ccc(/C=C/C(=O)c2cc(Br)ccc(=O)c2O)cc1`: 3.14 (active).
Consider `Cc1ccc(S(=O)(=O)N2CCN(C)CC2)cc1-c1nnc2c3ccccc3c(C)nn12`, for which the z-score was 9.27 (active).
Take `CC(=O)c1nc(N2C(=O)CC(Cc3cc(C)cc(C)c3)C2=O)sc1C` (configuration not stated): the z-score was found to be 2.19.
Consider `Cc1[nH]n(-c2ccccc2)c(=O)c1/C=N/O`, for which the z-score is -0.187.
Take `O=C(NNc1c2ccccc2nc2ccccc12)c1ccc(O)cc1O`: the z-score is 0.0188.
Regarding `COc1ccc(-n2cc(-c3ccccc3)[nH]c2=S)cc1`, the z-score was 11.4 (active).
`COc1ccc(OC)c(NC(=O)C2CCN(Cc3cnn(-c4ccccc4)c3-n3cccc3)CC2)c1`: the z-score was -0.109.
Regarding `Cc1ccc(-n2[nH]c(C)c(C=Nc3cc(C)ccn3)c2=O)cc1`, the z-score is 10.6 (active).
Then `COc1ccc(C2c3c(ncn(CCN4CCOCC4)c3=N)Oc3ccc4ccccc4c32)cc1OC` (configuration not stated), with 0.922; and `COc1cc(C(=O)OCC(=O)Nc2ccc3c(c2)OC(F)(F)O3)ccc1OCc1c(C)noc1C`, with -0.513.
Regarding `COc1ccc(CSc2cccc3cccnc23)cc1[N+](=O)[O-]`, the z-score came to 0.224.
The same measure for `COc1ccc(CCNC(=O)c2ccc(-c3ccc([N+](=O)[O-])cc3)o2)cc1OC`: -0.544; for `COc1ccc(CCC(=O)NCc2cnn(C)c2)cc1`: 3.37 (active); for `Brc1ccc(-c2nc(-c3cccnc3)no2)o1`: -0.481.
Then `CCOc1ccc(C2/C(=C(/O)c3ccccc3)C(=O)C(=O)N2CCCN(C)C)cc1OC` (configuration not stated), with 0.188; and `COc1ccc(OC)c(/C=N/NC(=O)CN2CCSCC2)c1`, with 0.045.
Compound `O=C(COc1ncnc2sccc12)N1CCc2ccccc2C1` returned a z-score of 0.0441.
`O=C(NC(=S)Nc1ccccn1)c1cc(-c2ccccc2)nc2ccccc12`: the z-score is 3.22 (active).
The compound `CCC1(c2ccccc2)NC(=S)N(c2cccc(C)c2C)N1` (configuration not stated) registered a z-score of 1.26.
For the compound `CCC(=O)NC(c1cccs1)c1cc([N+](=O)[O-])c2cccnc2c1O` (configuration not stated), the z-score was -0.0253.
`OC(CN1C2=NCCCN2c2ccccc21)c1ccc(Cl)cc1` (configuration not stated) showed a z-score of 0.782.
Then `CC(OC(=O)Cc1coc2cc3c(cc12)CCC3)C(=O)NCc1ccc2c(c1)OCO2` (configuration not stated), with 0.706; and `N#CC(C#N)=C1C=C2C=C(N3CCCCC3)CCC2CC1` (configuration not stated), with 10.9 (active).
As for `CC1=C(C(=O)OCc2ccccc2)C(c2cccnc2)n2nnnc2N1` (configuration not stated), the z-score was found to be 0.152.
The same measure for `Cc1ccccc1NC(=S)NNC(=O)c1csc2c1CCC(C)C2` (configuration not stated): 8.84 (active); for `O=C(COC(=O)Cc1cccc2ccccc12)Nc1ccccc1-c1ccccc1`: -0.174; for `CN(C)C(=O)C(=O)c1cccn1-c1ccccc1C#N`: 0.429.
Then `CC1CCN(C(=O)C2CCN(S(=O)(=O)c3cccnc3)CC2)CC1`, with 2.03; and `CCN(CC)CCCNc1oc(-c2cccc(Cl)c2)nc1C#N`, with 1.31.
Then `O=C(Nc1ccccc1)C(=O)Nc1ccccn1`, with -0.125.
`C/C(=N/NC(=O)c1ccoc1C)C12CC3CC(CC(C3)C1)C2` had a z-score of 0.37.
For `O=C(NNc1nc(-c2ccccc2)cs1)c1ccccc1`, the z-score was determined as -1.53.
`CCCn1c(=S)[nH]c2cc(C(=O)N3CCN(c4ccccc4OC)CC3)ccc2c1=O`: the z-score was determined as 0.596.
`CC1(C)CC(=O)C2=C(C1)Oc1ncn(CCO)c(=N)c1C2c1ccccc1` (configuration not stated): the z-score amounted to 0.471.
The compound `Clc1cccc2sc(N3CCOCC3)nc12` had a z-score of 0.0232.
Compound `COc1ccc(NC(=O)Cc2coc3cc(C)c(C(C)C)cc23)cc1S(=O)(=O)N1CCOCC1` had a z-score of -0.503.
